# Source: PubChem BioAssay AID2540 (Sanford-Burnham Center for Chemical Genomics, 2010)
# The whole screen tested about 330,000 compounds, of which about 4,100 (1.2%) were called active. Cut-off read from the data, not from the text of the source: active = inhibition above about 50%; inactive = the rest. What follows is part of a selection rich in actives, with near analogues and random picks from the rest.
# Biological target: Sentrin-specific protease 8 (Homo sapiens) (UniProt Q96LD8)
# Experiment: SENP8 protease inhibitors, primary screen, biochemical, luminescence (AID 2540)
# Conditions: purified SENP8, Z-RLRGG-aminoluciferin cleavage, at 10 µM, stronger effect = higher value
# Chain of Sentrin-specific protease 8 (Homo sapiens) (Q96LD8 whole entry, looked up): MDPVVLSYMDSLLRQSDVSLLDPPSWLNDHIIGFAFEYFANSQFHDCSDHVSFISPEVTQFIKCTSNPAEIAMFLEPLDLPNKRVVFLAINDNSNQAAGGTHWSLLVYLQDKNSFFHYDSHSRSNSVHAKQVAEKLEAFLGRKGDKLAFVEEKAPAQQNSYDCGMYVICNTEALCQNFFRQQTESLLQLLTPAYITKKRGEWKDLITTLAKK
row,Structure (SMILES),inhibition
1,O=C(CCN1C(=O)c2ccccc2C1=O)NNC(=O)c1ccc(Cl)cc1Cl,-11.3% (inactive)
2,CC1(C)CCSC(/C=C/c2ccccc2)=N1,-3.81% (inactive)
3,Cc1c(Cl)cccc1NC(=O)NCc1ccc(C)n1C,-0.511% (inactive)
4,c1csc(-c2nc(-c3ccncc3)no2)c1,57.3% (active)
5,CC(C)Oc1ccc(C(=O)NCC(=O)Nc2ccc3c(c2)CCC3)cc1,6.91% (inactive)
6,CC(C)C(=O)Nc1cccc(C(=O)Nc2ccc3c(c2)OCO3)c1,1.49% (inactive)
7,Cc1nn(CC(=O)Nc2ccc(F)cc2)c(=O)c2ccccc12,1.21% (inactive)
8,COc1cc(OC)cc(-c2c(C#Cc3ccsc3)c3cc(-c4ccc(OC)cc4F)ccc3n2C)c1,-6.93% (inactive)
9,CC(OC(=O)CNC(=O)c1cccc(F)c1)C(=O)NC1CCCCC1C (configuration not stated),-11.2% (inactive)
10,O=C(N/N=C/c1ccc(Cl)c(Cl)c1)c1ccc2nc[nH]c2c1,-2.15% (inactive)
11,CCN(CC)CCOc1ccc2c(c1)C(=NNC(=O)c1ccccn1)c1cc(OCCN(CC)CC)ccc1-2,-1.52% (inactive)
12,N=c1oc2ccccc2cc1C(=O)NCc1ccccc1,-17.9% (inactive)
13,CCCCNC(=O)c1ccccc1NC(=O)c1ccccc1N(C)S(C)(=O)=O,-5.03% (inactive)
14,FC(F)(F)c1ccnc(Oc2ccc(C3=NCCS3)cc2)c1,67.8% (active)
15,CC(=O)c1cnn(-c2cc(Oc3ccc(F)cc3)ncn2)c1C,9.6% (inactive)
16,Cc1c(Br)c([N+](=O)[O-])nn1CC(=O)N1CCN(Cc2ccccc2)CC1,-7.38% (inactive)
17,Cc1cccc(Nc2nc(-c3ccccc3)cs2)n1,81.3% (active)
18,O=C(CNS(=O)(=O)c1ccc(Br)s1)NCc1ccc2c(c1)OCO2,-11.1% (inactive)
19,CCOc1ccc(NC(=S)N2CCC(NC(=O)c3ccccc3)CC2)cc1,-6% (inactive)
20,O=c1oc2ccccc2cc1-c1cn(-c2ccccc2)c(=S)[nH]1,-12.9% (inactive)
21,COC(=O)c1ccc(NCC(=O)c2ccccc2)cc1,92.3% (active)

row,Structure (SMILES),inhibition
1,Cc1ccc(NC(=O)c2sccc2C)cc1[N+](=O)[O-],3.23% (inactive)
2,CCC(=O)c1ccc(OCC(=O)OCC(=O)NC2CCCCCC2)cc1,-0.587% (inactive)
3,COCCCN(C(=O)CSCc1ccc(C)cc1)c1c(N)n(Cc2ccccc2)c(=O)[nH]c1=O,-5.5% (inactive)
4,O=C(Nc1ccccc1F)c1ccc2c(c1)OCO2,65.2% (active)
5,Cc1nc(NC(=O)c2ccc3c(c2)OCCO3)ccc1Br,74.8% (active)
6,CCN(CC)C(=O)CSc1ncnc2c1cnn2-c1ccccc1,2.66% (inactive)
7,CNC(=O)c1sc(NCc2ccccc2OC)nc1C,0.124% (inactive)
8,CC(C)CCNC(=O)c1ccc2c(Cl)c3c(nc2c1)CCC3,81.1% (active)
9,COC(=O)C1=CN(c2ccc(F)c(F)c2)C=C(C(=O)OC)C1c1ccc([N+](=O)[O-])cc1,-9.67% (inactive)
10,Cc1ccc(-n2ncc3c(Nc4cccc(C(=O)O)c4)ncnc32)cc1,90.4% (active)
11,O=C(c1ccccc1)C(Cn1cncn1)C(Sc1ccccc1)c1ccccc1 (configuration not stated),-0.476% (inactive)
12,CC(=O)Nc1ccccc1NC(=O)c1cc(C)cc(C)c1,-8.13% (inactive)
13,CC(C)(C)NC(=O)CN(Cc1cccs1)C(=O)CNS(=O)(=O)c1ccccc1,2.68% (inactive)
14,O=C(Cc1ccccc1)NNS(=O)(=O)c1ccc([N+](=O)[O-])cc1,-1.17% (inactive)
15,Cc1ccc(-n2cc3ccc([N+](=O)[O-])cc3n2)cc1,68.6% (active)
16,CS(=O)(=O)n1nc(-c2ccco2)nc1N,0.284% (inactive)
17,COc1ccc(C(=O)O/N=C(\N)c2ccccn2)cc1[N+](=O)[O-],-12% (inactive)
18,CCOC(=O)c1sc(N(Cc2ccccc2)C(=O)CN2C(=O)CN(C)C2=O)nc1C,5.69% (inactive)
19,CC(CCc1ccc(O)cc1)NCc1ccc(Cl)cc1Cl (configuration not stated),-5.92% (inactive)
20,Cc1cccc(NS(=O)(=O)c2cccc(C(=O)NNC(=O)c3ccccc3O)c2)c1,50.1% (active)
21,CCCCn1c(N)c(N(CC(C)C)C(=O)CN(C)S(=O)(=O)c2ccc(F)cc2)c(=O)[nH]c1=O,2.26% (inactive)

row,Structure (SMILES),inhibition
1,COc1ccc(-c2ccc(OC(=O)NC3CCS(=O)(=O)C3)cc2)cc1 (configuration not stated),-13.5% (inactive)
2,O=C(Nc1ccn(Cc2ccccc2F)n1)c1ccc(COc2ccc(Cl)cc2Cl)o1,8.53% (inactive)
3,CCN(C(=O)COC(=O)CCC(=O)c1cccs1)C1CCCCC1,-2.61% (inactive)
4,COc1ccccc1C1CC(=O)n2c(nc(-c3ccccc3)c2-c2ccccc2)S1 (configuration not stated),-4.43% (inactive)
5,O=C(CSc1ncnc2c1nnn2Cc1ccc(F)cc1)NC1CCCC1,-8.4% (inactive)
6,O=C(CN1C(=O)NC2(CCOc3ccccc32)C1=O)Nc1cccc([N+](=O)[O-])c1 (configuration not stated),7.44% (inactive)
7,O=C(c1ccco1)N1CCN(C(=O)c2cc(-c3ccccc3F)no2)CC1,3.2% (inactive)
8,O=C(NCCO)C(=O)NCC(c1ccc2c(c1)OCO2)N1CCN(c2ccc(F)cc2)CC1 (configuration not stated),-0.025% (inactive)
9,CC(=O)Oc1ccc2c(=O)oc(-c3ccc([N+](=O)[O-])cc3)nc2c1,94.9% (active)
10,CCN1C(=O)c2cccc3c(S(=O)(=O)Nc4ccccc4O)ccc1c23,6.13% (inactive)
11,CCNC(=S)N1CCN(CCN=CC2=C(O)CC(C)(C)CC2=O)CC1,-4.68% (inactive)
12,CCc1ccc(NC(=O)C(=O)NNC(=O)c2cccs2)cc1,69.7% (active)
13,COc1ccc(OC)c2sc(NC(=O)C3COc4ccccc4O3)nc12 (configuration not stated),-14.6% (inactive)
14,COc1cccc(NC(=O)c2ccc3c(SCC(=O)O)c4c(nc3c2)CCCC4)c1,-3.32% (inactive)
15,O=C(COC(=O)c1ccc(S(=O)(=O)Nc2ccccc2)cc1)NCC1CCCO1 (configuration not stated),-2.95% (inactive)
16,CCN(CC)C(=O)CC1(c2ccccc2OC)CCOC(C(C)C)C1 (configuration not stated),-10.8% (inactive)
17,O=C(COC(=O)c1c2c(nc3ccccc13)CCCC2)c1ccc(Br)s1,-1.41% (inactive)
18,Cc1c(O)c(C)c2c(c1O)C(=O)C[C@@H](c1ccccc1)O2,6.05% (inactive)
19,Brc1ccc2nc(N3CCCC3)sc2c1,85.2% (active)
20,O=C(Nc1cccc(NC(=O)c2cccc(F)c2)c1)c1ccccc1,-15.3% (inactive)
